The source of these data is ChEMBL document CHEMBL4513216, “Probing the Open Global Health Chemical Diversity Library for Multistage-Active Starting Points for Next-Generation Antimalarials” (ACS Infect Dis, 2020).

Hit rate of the full screen: of about 69,000 compounds, about 8,600 (12%) showed an effect of 50% or more. Only a selection was taken, and strong results are over-represented in it overall.

The assay has as its system Plasmodium berghei. Kind of assay: Screen against P. berghei liver stage (PbLuc), transformed with Luciferase, at 10uM. Format: functional, HepG2. Conditions: tested at 10 uM.
On to `COc1ccc(CCN(C)C(C(=O)O)c2ccc(F)c(C)c2)cc1OC` (stereo not given), for which the INHIBITION is given as 16.7%. Take `CC(=O)N(Cc1ncc(C)o1)C1CCN(Cc2ccon2)C1` (stereo not given): the INHIBITION was 3.73%. Consider `CN1CCC(c2cncc(C(=O)NCc3ccc(F)cc3)n2)CC1`, for which the INHIBITION was determined as -3.02%. Under `Cc1ccoc1C(=O)N1CCCC(c2cc(C(F)(F)F)[nH]n2)C1` (stereo not given) stands 62.6%; under `Cn1[nH]c(CNc2cccc(Cl)c2)nc1=O`, -0.473%.

`COc1cccc2c1ccn2CCC(=O)N1CCCC(C(=O)O)C1` (stereo not given): the INHIBITION is reported as -22.9%. With `O=C(c1ccc(NC2CC2)nc1)N1CCC(Nc2cccnn2)CC1` the figure was 11.6%. With `O=C1CC2(CCN(CC3CC3)C2)CN1c1ccc2c(c1)OCO2` (stereo not given) the figure was 25%; with `COc1ccc(-n2cc3[nH][nH]c(=O)n3c2=O)cc1`, -3%; with `CC(Cn1cccn1)NC(=O)NCc1ccc(S(C)(=O)=O)cc1` (stereo not given), 19.5%. Under `c1ccc(CCN2CCCC2c2cncc(Nc3nncs3)n2)cc1` (stereo not given) stands 11.8%. As for `O=C(C1CCCO1)N1CCC(O)(Cn2ccc3ccncc32)CC1` (stereo not given), the INHIBITION is -45.4%. With `COc1ccsc1C(=O)NC1CCN(c2cccc(F)c2)CC1` the figure was 84.1%; with `Cc1ccc(C)c(NCc2nc3n(n2)CCCCC3)c1`, 17.6%. Under `CC(C)(C)NC(=O)c1cccc(CN2CCS(=O)(=O)CC2)c1` stands 47.3%; under `Cc1nc(CN2CCO[C@@H]3CN(C(=O)CC4CC4)C[C@@H]3C2)cs1`, 9.63%; under `CC(C)S(=O)(=O)N1CCC(c2cc3n(n2)[C@@H](C(F)(F)F)C[C@@H](C)N3)CC1`, 48.4%.

As for `Cc1cc(C(=O)N[C@H](C)c2onc(C)c2C(=O)O)c(C)o1`, the INHIBITION is -12.2%. Take `CCC(C)(C)CC(=O)NC(C)C(=O)Nc1ccc(-n2cncn2)cc1` (stereo not given): the INHIBITION was 26%. Under `CCc1cc(C(=O)N2CCCn3nc(CCC(=O)O)cc3C2)cs1` stands 22.8%; under `COc1cc(C(=O)N(CCC#N)Cc2ccccn2)ccc1C`, 29.4%; under `CN(C)C(=O)[C@@H]1C[C@H]2OCC[C@H]2N(CCOc2ccc(Cl)cc2)C1`, -23.4%. Under `CCN1CCCC(C)(C(=O)NCc2nnnn2-c2ccccc2)C1` (stereo not given) stands -1.7%; under `CC(C)c1ccc(NC2CCCN(Cc3ccncc3)C2)cc1` (stereo not given), 70.3%; under `COCC1c2nnn(C)c2CCN1C(=O)CCc1cccc(OC)c1` (stereo not given), 52.1%. For the compound `CC1(C)CNC(=O)c2nc(CCN3CCCCC3CO)[nH]c2C1` (stereo not given), the INHIBITION was 24.4%. `COCc1nc2cc(NCc3sc(C)nc3C)ccc2o1`: the INHIBITION is on record as 65.4%. With `CC(C)c1cc(NC(=O)CN2CCCC2c2noc(C(C)C)n2)on1` (stereo not given) the figure was 52.3%.

For `Cc1n[nH]cc1C(=O)N1CCCC1c1cc[nH]n1` (stereo not given), the INHIBITION worked out at -26.2%. With `Cc1ccc(N2CCO[C@H]3CN(Cc4cccs4)C[C@H]32)nn1` the figure was 88.2%; with `Cc1cc(C2CCCN(CCCS(N)(=O)=O)C2)n[nH]1` (stereo not given), 16.8%; with `Cc1ccc2oc(C(=O)N3CCCC(n4cccn4)C3)cc2n1` (stereo not given), -32.55%. In the case of `CN(CCN1CCCC1)c1nccc(N2CCN[C@H]3CS(=O)(=O)C[C@H]32)n1`, the INHIBITION is given as 45.3%. Under `Cn1ccnc1CNC(=O)c1ccnc(C2CCNCC2)c1` stands -12.4%.

With `CSCC1CCCN(c2ncnc3oc(C)nc23)C1` (stereo not given), the INHIBITION is reported as -0.532%.

As for `Nc1nnnn1NCc1ccccc1C(F)(F)F`, the INHIBITION is on record as -24.6%. Consider `NC(=O)c1cnn2c1NCC(CNCCCc1ccccc1)C2` (stereo not given), for which the INHIBITION is given as 6.35%. With `c1cnc(N2Cc3nccn3CC(COc3cccnc3)C2)nc1` (stereo not given) the figure was -13.2%; with `CN(Cc1ccc(-n2ccnc2)cc1)CC1CCCN1c1cccnn1` (stereo not given), -12.1%. For `COc1c(C)cnc(CN2CCn3c(C)nnc3C2)c1C`, the INHIBITION is -7.53%. Under `Cc1cc(N)cc(C2CN(Cc3cc[nH]n3)CCO2)n1` (stereo not given) stands 0.301%. Under `Nc1ncccc1CN1CCCn2nc(CCC(=O)NC3CC3)cc2C1` stands 46.1%; under `CC(C)CC(N)C1=NC(=C2N=CN=N2)NO1` (stereo not given), 37.7%; under `CCN1C[C@@H]2[C@@H](OC)CCN(C(=O)c3cc(C)nn3CC)[C@@H]2C1`, 84.1%. Under `CNC(=O)CN1CC[C@H]2CN(C(=O)c3cc[nH]n3)C[C@H]2C1` stands 41.1%; under `CC(C)(C)c1nnc2n1C(C(=O)N1CCOCC1)CC2` (stereo not given), -3.93%; under `COCC1CCN(CCCc2cn[nH]c2)CC1`, 30.8%. Turning to `CC(C)c1nn(C)c(N(C)C)c1CNCc1cccnc1N(C)C`, the INHIBITION is 14.815%. For `O=C(C1CCOC1)N1CCN(CC(F)(F)F)c2ccccc21` (stereo not given), the INHIBITION is given as 34.2%. Under `O=S(=O)(c1cccc(F)c1)N1CC[C@H]2[C@H]1CCN2c1ncccn1` stands -12.4%; under `N#Cc1ccnc(N2CCN(C3CCOC3=O)CC2)c1` (stereo not given), -33.1%; under `CC1CN(CC(=O)Nc2nccs2)CCN1Cc1nccn1C` (stereo not given), 26.675%. With `Cc1cc(C)n(CC(C)Nc2nc(-c3ccncc3)nc3c2CNC3)n1` (stereo not given), the INHIBITION was determined as 49.2%. In the case of `Cc1ccn2c(=O)cc(CSCC(=O)Nc3nnc(C(C)C)s3)nc2c1`, the INHIBITION amounted to 52.5%.

`O=C(c1cccc(F)c1)N1CCC2(CC1)CN(c1ccccn1)CCO2`: the INHIBITION was 57.9%. Under `COCCN1CCN(Cc2ccco2)Cc2ccc(C)nc21` stands 23.1%; under `Cc1nc(CN2CCCC2c2[nH]ncc2C(=O)N(C)C)cs1` (stereo not given), 8.53%. With `C[C@@H](NC(=O)c1ccc(Cl)cc1)c1onc(-c2cccnc2)c1C(=O)O` the figure was -4.82%; with `COc1ccccc1CNc1c(N2CCN(C(C)=O)CC2)c(=O)c1=O`, -19.2%. `Cc1csc(CNc2cnc3c(c2)c(C)nn3C)n1`: the INHIBITION is 16%. Consider `Cc1ccnc(NC(=O)C2CCN(CCCn3ccnc3)CC2)c1`, for which the INHIBITION came out at 61.9%. Under `Cc1cc(N(C)CCCn2cccn2)nc(N)n1` stands 75.2%; under `O=C(c1cnccn1)N1C[C@@H]2CCN(c3cccnc3)C[C@@H]2C1`, 41.6%.

With `O=C(O)c1cnc(N2CC[C@H](N3CCOCC3)[C@H](CCCO)C2)c(Cl)c1`, the INHIBITION is given as 14%. As to `Cc1ccnc(CC(C)N(C)c2cc(CN)nc(C)n2)c1` (stereo not given), the INHIBITION was found to be 66.5%.

Turning to `Cn1nc(CNC(=O)C2CCC2)cc1C1CC1`, the INHIBITION is -34.5%. `Cc1cc(C(=O)NC(COCC(C)C)c2ccco2)no1` (stereo not given): the INHIBITION is reported as 11.9%. Under `CCn1cc(S(=O)(=O)NC(=O)CCc2c[nH]c3ccccc23)cn1` stands 61.5%; under `C1CCCN(C2CCCN(Cc3noc(C4CC4)n3)C2)CC1` (stereo not given), -79.7%. Under `CCS(=O)(=O)N(C)C1CCN(C(=O)c2ccc(C)c(C)c2)CC1` stands 27.7%.
